Bioassay records (PubChem)
IL1B secr inh = qHTS for Inhibitors of Inflammasome Signaling: IL-1-beta AlphaLISA Primary Screen. activity change, % at 57.5 µM. THP-1 LPS/ATP IL-1B secretion, AlphaLISA, 16 h; stronger effect = lower value. hit rate 4.7% among 360,000; in the data active = activity change below about -50%; inconclusive = mostly about -30% to -49%
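Secreted IL-1B measured by AlphaLISA bead assay after 16 h compound exposure of THP-1 cells; compounds (final up to 57.5 uM) added 1 h before LPS (250 ng/mL) and ATP (1.25 mM) stimulation; lower signal means less secretion.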
HT1080 IDH1KD tx = qHTS for induction of synthetic lethality in tumor cells producing 2HG: qHTS for the HT-1080-IDH1KD cell line; HT-1080 IDH1 knockdown viability, ATP luminescence, 48 h; Potency, µM (highest dose often 46.1 µM), for the others: at the top dose activity, negative = toxicity, most hits filed as cytotoxic; hit rate 2% among 360,000; AID 686971, 2013;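 also: potency is read from the fitted curve at half-maximal effect; 0% = DMSO wells and -100% = cell-free medium wells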
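IDH1KD HT-1080 cells, 750/well, RPMI + 5% FBS; compound pinned after 2 h settling; 48 h, 37 °C; CellTiter-Glo luminescence; % activity normalised to DMSO and no-cell wells; curves fitted, classed by r2 and efficacy.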
KB-V1 MDR tox = qHTS assay for MDR1-selective chemotherapeutics: Primary screen using the drug-selected MDR subline cells KB-V1; hit rate 3.4% among 400,000; Potency, µM (highest dose often 46.1 µM), most hits filed as cytotoxic; KB-V1 MDR cells viability, CellTiter-Glo, 72 h; also: potency is read from the fitted curve at half-maximal effect; nearly all actives have a fitted effect of over 60% in size
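KB-V1, DMEM (no phenol red) + 10% FBS; cpd pin-transferred, titration series; 72 h, 37 degrees C; CellTiter-Glo, luminescence. Data normalized, curve-fit.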
HT1080NT lethal = qHTS for induction of synthetic lethality in tumor cells producing 2HG: qHTS for the HT-1080-NT fibrosarcoma cell line. HT-1080-NT fibrosarcoma viability, CellTiter-Glo ATP luminescence, 48 h. Potency, µM (doses to about 46.1 µM), without a hit: at the highest dose activity, negative = less viability, hits mostly cytotoxic. hit rate 1.6% among 360,000;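 also: NT is the 2HG producing partner of a matched IDH1 knockdown line; potency is read from the fitted curve at half-maximal effect; 0% = DMSO-treated cells and -100% = media-only wells without cells; nearly all actives have a fitted effect of over 55% in size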
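Viability of the 2HG-overproducing fibrosarcoma line after 48 hours of compound exposure at 37 degrees C was determined by luminescence with CellTiter-Glo, and concentration-effect curves were then fitted and categorized.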
KB-3-1 tox = qHTS assay for MDR1-selective chemotherapeutics: Primary screen using the parental adenocarcinoma cell KB-3-1; AID 1347075, 2019; KB-3-1 viability, CellTiter-Glo ATP luminescence, 72 h; Potency, µM (highest dose often 46.1 µM), most hits filed as cytotoxic; hit rate 1.4% among 400,000; also: potency is read from the fitted curve at half-maximal effect; nearly all actives have a fitted effect of over 60% in size
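Cytotoxicity in the drug-sensitive parental line KB-3-1 was scored as loss of CellTiter-Glo luminescence following 72 h incubation with compound. Values come from curve fitting of normalized concentration-response data.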
* hit, by the source's call; ! = not confirmed by another sample; [ ] = another dose, or the depositor's remark. A selection: hits, their analogues and other compounds. The true share with any hit is near 8.8%. Unless noted, calls follow the shape of the dose curve; as a rule, active = well fitted curve in the direction sought with a large enough effect; inconclusive = small, poorly fitted or top-dose-only effect, or another doubt; inactive = no such curve, though single readings can be large; an effect the other way counts as inactive or inconclusive. Unless noted, % is scaled to controls: 0 for no effect and ±100 for the full control effect.

How did CCC(C)OC(=O)C[N+](C)(C)CCOC1CC2CCC1(C)C2(C)C (stereo not drawn) do in these assays?
IL1B secr inh: -28; HT1080 IDH1KD tx: -24%; KB-V1 MDR tox: inactive; HT1080NT lethal: -15%; KB-3-1 tox: 21µM*

How did Cc1cccc(C(=O)Nc2ccc(C(=O)c3ccccc3)cc2)c1 do in these assays?
IL1B secr inh: -80*; HT1080 IDH1KD tx: -6%; KB-V1 MDR tox: inactive; HT1080NT lethal: 1%; KB-3-1 tox: inactive

How did CCCCN(CCCNC(=O)C1CCN(C(=O)c2cc3sccc3n2C)CC1)Cc1ccccc1 do in these assays?
IL1B secr inh: inconclusive; HT1080 IDH1KD tx: inconclusive; KB-V1 MDR tox: inactive; HT1080NT lethal: 18µM*; KB-3-1 tox: inconclusive

How did O=C(CN1CCC(n2nnc3cc(C(F)(F)F)ccc32)CC1)Nc1ccc2c(c1)CCC2 do in these assays?
IL1B secr inh: -50*; HT1080 IDH1KD tx: -13%; KB-V1 MDR tox: inactive; HT1080NT lethal: -14%; KB-3-1 tox: inactive

What do the screens show for `COc1ccccc1NC(=O)CN1CCC(n2nnc3cc(F)ccc32)CC1`?
IL1B secr inh: -26; HT1080 IDH1KD tx: -6%; KB-V1 MDR tox: inconclusive; HT1080NT lethal: -5%; KB-3-1 tox: inactive

How did O=C(Nc1cccnc1)C12CC3CC(CC(C3)C1)C2 do in these assays?
IL1B secr inh: -3; HT1080 IDH1KD tx: -5%; KB-V1 MDR tox: inactive; HT1080NT lethal: 10%; KB-3-1 tox: inactive

Results for c1ccc(-c2nc3c4ccccc4ccn3c2CN2CCCCC2)cc1 ?
IL1B secr inh: -71*; HT1080 IDH1KD tx: 0%; KB-V1 MDR tox: inactive; HT1080NT lethal: 4%; KB-3-1 tox: inactive

How did O=C(C1=C[C@@H](C2CCCCC2)C[C@@H](OCc2ccc(CO)cc2)O1)N1CCN(Cc2ccccc2)CC1 do in these assays?
IL1B secr inh: -59*; HT1080 IDH1KD tx: inconclusive; KB-V1 MDR tox: inconclusive; HT1080NT lethal: inconclusive; KB-3-1 tox: inconclusive

What do the screens show for `Cc1cc(NC(=O)Nc2ccc(F)c(Cl)c2)no1`?
IL1B secr inh: -24; HT1080 IDH1KD tx: -25%; KB-V1 MDR tox: inactive; HT1080NT lethal: 0%[9.24 µM]; KB-3-1 tox: inactive

How did COc1ccc(CN(CCC(c2ccc(F)cc2)C2CCOC(C)(C)C2)C(=O)c2ccco2)cc1 (stereo not drawn) do in these assays?
IL1B secr inh: -103*; HT1080 IDH1KD tx: 26µM*; KB-V1 MDR tox: inconclusive; HT1080NT lethal: inconclusive; KB-3-1 tox: inconclusive

Results for COc1ccc(OC)c(CNS(=O)(=O)c2ccc3[nH]c4c(c3c2)CCCCC4)c1 ?
KB-V1 MDR tox: 21µM*; KB-3-1 tox: inconclusive

What do the screens show for `Cc1ccc(OCC(=O)N(Cc2ccc(N(C)C)cc2)C2CCS(=O)(=O)C2)cc1C` (stereo not drawn)?
IL1B secr inh: -72*; HT1080 IDH1KD tx: -3%; KB-V1 MDR tox: inactive; HT1080NT lethal: 0%; KB-3-1 tox: inactive

How did O=C(Nc1ccccc1Cl)c1ccccc1 do in these assays?
IL1B secr inh: -1; HT1080 IDH1KD tx: 4%; KB-V1 MDR tox: inactive; HT1080NT lethal: 27%; KB-3-1 tox: inactive

What do the screens show for `Cn1c(=O)n(Cc2ccccc2)c(=O)c2c1nc1n2CCCN1Cc1ccccc1`?
IL1B secr inh: 0; HT1080 IDH1KD tx: 14%; KB-V1 MDR tox: inactive; HT1080NT lethal: 8%; KB-3-1 tox: inactive

What do the screens show for `CCn1c(NCc2cc(Br)ccc2NS(=O)(=O)c2ccc(C)cc2)nc2ccccc21`?
IL1B secr inh: 3; HT1080 IDH1KD tx: -22%; KB-V1 MDR tox: 18µM*; HT1080NT lethal: -24%; KB-3-1 tox: inconclusive

How did O=C1CCCC2=C1C1(CCCOC1)N=C(Nc1nc3ccccc3o1)N2 (stereo not drawn) do in these assays?
KB-V1 MDR tox: inconclusive; KB-3-1 tox: inactive

Results for CC1CCC2(CC1)NC(=O)N(CC(=O)Nc1cccc(C#N)c1)C2=O (stereo not drawn) ?
IL1B secr inh: 0; HT1080 IDH1KD tx: -4%; KB-V1 MDR tox: inactive; HT1080NT lethal: -8%; KB-3-1 tox: inactive

Results for CCN(CC(=O)NCc1cccs1)C(=O)CCOc1ccccc1 ?
IL1B secr inh: 13; HT1080 IDH1KD tx: 5%; KB-V1 MDR tox: inactive; HT1080NT lethal: 6%; KB-3-1 tox: inactive

How did COc1ccc(/C=N/NC(=O)c2cccnc2)cc1COc1ccc(NC(C)=O)cc1 do in these assays?
IL1B secr inh: 76; HT1080 IDH1KD tx: inconclusive; KB-V1 MDR tox: inconclusive; HT1080NT lethal: inconclusive; KB-3-1 tox: inactive

Results for Cn1ccnc1C(=O)c1cccc([N+](=O)[O-])c1 ?
IL1B secr inh: 5; HT1080 IDH1KD tx: 6%; KB-V1 MDR tox: inactive; HT1080NT lethal: 17%; KB-3-1 tox: inactive

What do the screens show for `Cc1cccc(OCc2nnc(SCC(=O)NC3CCCC3)n2C)c1`?
IL1B secr inh: -1; HT1080 IDH1KD tx: 7%; KB-V1 MDR tox: inactive; HT1080NT lethal: 9%; KB-3-1 tox: inactive

Results for COc1ccc(S(=O)(=O)N(C)C[C@H]2Oc3c(NC(=O)NC(C)C)cccc3C(=O)N([C@H](C)CO)C[C@@H]2C)cc1 ?
IL1B secr inh: -20; HT1080 IDH1KD tx: 0%; KB-V1 MDR tox: inactive; HT1080NT lethal: 0%; KB-3-1 tox: inactive

How did COc1ccccc1NC(=O)NNC(=O)C(C)Oc1ccc2ccccc2c1 (stereo not drawn) do in these assays?
IL1B secr inh: -10; HT1080 IDH1KD tx: 1%; KB-V1 MDR tox: inactive; HT1080NT lethal: 16%; KB-3-1 tox: inactive

How did COc1ccc(Cl)cc1NC(=O)Nc1ccc(C(=O)N2CCOCC2)cc1 do in these assays?
IL1B secr inh: -63*; HT1080 IDH1KD tx: 9%; HT1080NT lethal: 6%

Results for COc1cccc2sc3ccc(C#CC4(N)CCCCC4)cc3c(=O)c12 ?
IL1B secr inh: -61*; HT1080 IDH1KD tx: -14%; KB-V1 MDR tox: inactive; HT1080NT lethal: -15%; KB-3-1 tox: inconclusive

Results for CCOc1ccc(NC(=O)NCCCn2c(C)nc3cc(C)c(C)cc32)cc1 ?
IL1B secr inh: -7; HT1080 IDH1KD tx: -1%; KB-V1 MDR tox: 23µM*; HT1080NT lethal: 1%; KB-3-1 tox: inactive

Results for Cc1cc([N+](=O)[O-])nn1CC(=O)NCc1nc2ccccc2[nH]1 ?
IL1B secr inh: 16; HT1080 IDH1KD tx: 1%; KB-V1 MDR tox: inactive; HT1080NT lethal: 14%; KB-3-1 tox: inactive
